The values that follow come from article PMC8384837, “Expanding the binding specificity for RNA recognition by a PUF domain”.

Common to all, as to experiment: yeast three-hybrid, YBZ-1, SC-Leu-His + 0.5 mM 3-AT, 4 days
What all share (conditions): tags: N-Gal4 AD-HA kept; label: inside an RPR1-promoter hybrid RNA with tandem MS2 sites; ssRNA

For one test, the target named is PUM1 PUF domain R2-LWH (Homo sapiens, UniProt Q14671 828-1176, N899L;Y900W;Q903H). In short, it runs like this: (§1)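 The interaction score is the log change in variant frequency from input to selection. Scores were computed in log2 with a pseudocount of 1 for absent variants, using Illumina sequencing of PCR-amplified repeat regions. The input came from four days on SC-Leu and the selection from four days on SC-Leu-His + 0.5 mM 3-AT. The cells were strain YBZ-1 (LexA–MS2 coat fusion, HIS3 reporter) co-expressing Pumilio-1 PUF domain libraries and matching RNA elements from a centromeric plasmid.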

The target of the next test is PUM1 PUF domain R5-GHL (Homo sapiens, UniProt Q14671 828-1176, C1007G;R1008H;Q1011L). In short, it runs like this: as §1
The target in a further test is PUM1 PUF domain R5-RHS (Homo sapiens, UniProt Q14671 828-1176, C1007R;R1008H;Q1011S). In short, it runs like this:
as §1

A further test deals with PUM1 PUF domain R5-KFS (Homo sapiens, UniProt Q14671 828-1176, C1007K;R1008F;Q1011S). Summed up:
as §1

For another test, the target named is PUM1 PUF domain R8-RFW (Homo sapiens, UniProt Q14671 828-1176, N1122R;Y1123F;Q1126W). Summed up: as §1
In another test the target is PUM1 PUF domain R4-WST (Homo sapiens, UniProt Q14671 828-1176, N971W;H972S;Q975T). In short, it runs like this: as §1
The next test deals with PUM1 PUF domain R4-PFF (Homo sapiens, UniProt Q14671 828-1176, N971P;H972F;Q975F). In short, it runs like this: as §1
The next test concerns the target PUM1 PUF domain R3-GPD (Homo sapiens, UniProt Q14671 828-1176, C935G;R936P;Q939D). Summed up: as §1
Another test concerns the target T1, PUM1 PUF domain R6-MHR (Homo sapiens, UniProt Q14671 828-1176, N1043M;Y1044H;Q1047R).
T1 sequence: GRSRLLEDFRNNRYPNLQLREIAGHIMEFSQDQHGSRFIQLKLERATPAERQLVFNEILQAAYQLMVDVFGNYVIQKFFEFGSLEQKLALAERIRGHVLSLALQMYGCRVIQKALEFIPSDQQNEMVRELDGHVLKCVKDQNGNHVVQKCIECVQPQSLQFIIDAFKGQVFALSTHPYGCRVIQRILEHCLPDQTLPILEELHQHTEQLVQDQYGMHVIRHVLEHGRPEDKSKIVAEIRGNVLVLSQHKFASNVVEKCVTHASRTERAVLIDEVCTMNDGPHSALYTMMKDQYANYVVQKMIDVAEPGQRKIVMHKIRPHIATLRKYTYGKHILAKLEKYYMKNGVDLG
Summed up: as §1

The target of another test is PUM1 PUF domain R5-RFQ (Homo sapiens, UniProt Q14671 828-1176, C1007R;R1008F). Summed up:
as §1

Another test addresses PUM1 PUF domain R3-VRA (Homo sapiens, UniProt Q14671 828-1176, C935V;Q939A). Summed up: as §1
In a further test the target is PUM1 PUF domain R5-DHC (Homo sapiens, UniProt Q14671 828-1176, C1007D;R1008H;Q1011C). Summed up:
as §1

The target in the next test is PUM1 PUF domain R4-NRN (Homo sapiens, UniProt Q14671 828-1176, H972R;Q975N). Summed up: as §1
Another test has as its target PUM1 PUF domain R4-CNV (Homo sapiens, UniProt Q14671 828-1176, N971C;H972N;Q975V). In short, it runs like this: as §1
The next test deals with PUM1 PUF domain R8-QFK (Homo sapiens, UniProt Q14671 828-1176, N1122Q;Y1123F;Q1126K). In short, it runs like this:
as §1

PUM1 PUF domain R5-GHL, sequence (Q14671 828-1176 C1007G/R1008H/Q1011L): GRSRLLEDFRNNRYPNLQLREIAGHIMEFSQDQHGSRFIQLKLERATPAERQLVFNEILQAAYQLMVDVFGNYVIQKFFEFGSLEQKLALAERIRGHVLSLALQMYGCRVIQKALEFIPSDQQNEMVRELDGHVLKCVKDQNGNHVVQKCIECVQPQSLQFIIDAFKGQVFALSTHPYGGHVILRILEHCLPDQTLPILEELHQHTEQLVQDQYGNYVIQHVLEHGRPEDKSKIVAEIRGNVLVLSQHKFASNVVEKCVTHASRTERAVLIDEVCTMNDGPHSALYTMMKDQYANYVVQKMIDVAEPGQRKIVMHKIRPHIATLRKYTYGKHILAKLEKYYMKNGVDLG
PUM1 PUF domain R8-RFW, sequence (Q14671 828-1176 N1122R/Y1123F/Q1126W): as the sequence (Q14671 828-1176 C1007G/R1008H/Q1011L) above, with G180C, H181R, L184Q, N295R, Y296F, Q299W counted along it
PUM1 PUF domain R2-LWH, sequence (Q14671 828-1176 N899L/Y900W/Q903H): as the sequence (Q14671 828-1176 C1007G/R1008H/Q1011L) above, with N72L, Y73W, Q76H, G180C, H181R, L184Q counted along it
PUM1 PUF domain R4-WST, sequence (Q14671 828-1176 N971W/H972S/Q975T): as the sequence (Q14671 828-1176 C1007G/R1008H/Q1011L) above, with N144W, H145S, Q148T, G180C, H181R, L184Q counted along it
PUM1 PUF domain R4-PFF, sequence (Q14671 828-1176 N971P/H972F/Q975F): as the sequence (Q14671 828-1176 C1007G/R1008H/Q1011L) above, with N144P, H145F, Q148F, G180C, H181R, L184Q counted along it
PUM1 PUF domain R8-QFK, sequence (Q14671 828-1176 N1122Q/Y1123F/Q1126K): as the sequence (Q14671 828-1176 C1007G/R1008H/Q1011L) above, with G180C, H181R, L184Q, N295Q, Y296F, Q299K counted along it

Consider “GGCUAGAACUAGUGGAUCCCCCGGCGCCCGGCGGCUCGAGCCCGGGUAAGUGUAAAAAGUCUGCAUGCCGCCGGGCGCCAUGCCUGCAGGUCGACUCUAGAAAACAUG”, for which the binding signal in the test with PUM1 PUF domain R2-LWH was 7.08 log2 enrichment (interaction score).
For “GGCUAGAACUAGUGGAUCCCCCGGCGCCCGGCGGCUCGAGCCCGGGUAAGUGUUAAUAGUCUGCAUGCCGCCGGGCGCCAUGCCUGCAGGUCGACUCUAGAAAACAUG”, the values for the binding signal with PUM1 PUF domain R5-GHL, with PUM1 PUF domain R5-RHS and with PUM1 PUF domain R5-KFS were 3.73 log2 enrichment (interaction score), 5.74 log2 enrichment (interaction score) and 5.06 log2 enrichment (interaction score), respectively.
As to “GGCUAGAACUAGUGGAUCCCCCGGCGCCCGGCGGCUCGAGCCCGGGUAAGUGUAAAUAGUCUGCAUGCCGCCGGGCGCCAUGCCUGCAGGUCGACUCUAGAAAACAUG”, the binding signal with PUM1 PUF domain R8-RFW was 4.68 log2 enrichment (interaction score); with PUM1 PUF domain R2-LWH, 2.74 log2 enrichment (interaction score); with PUM1 PUF domain R5-GHL, 4.22 log2 enrichment (interaction score); with PUM1 PUF domain R4-WST, 0.36 log2 enrichment (interaction score); with PUM1 PUF domain R4-PFF it was 5.26 log2 enrichment (interaction score); in the test with PUM1 PUF domain R3-GPD it was 1.39 log2 enrichment (interaction score). In addition, the binding signal with PUM1 PUF domain R6-MHR is 5.76 log2 enrichment (interaction score); in the test with PUM1 PUF domain R5-RFQ it was 2.95 log2 enrichment (interaction score); in the test with PUM1 PUF domain R5-RHS, 4.26 log2 enrichment (interaction score); with PUM1 PUF domain R3-VRA it was 3.97 log2 enrichment (interaction score); in the test with PUM1 PUF domain R5-DHC, 2.98 log2 enrichment (interaction score); with PUM1 PUF domain R4-NRN, 2.83 log2 enrichment (interaction score). The figures for the binding signal with PUM1 PUF domain R4-CNV and with PUM1 PUF domain R5-KFS were 0.77 log2 enrichment (interaction score) and 4.28 log2 enrichment (interaction score), respectively.
In the case of “GGCUAGAACUAGUGGAUCCCCCGGCGCCCGGCGGCUCGAGCCCGGGUAAGCGUAAAUAGUCUGCAUGCCGCCGGGCGCCAUGCCUGCAGGUCGACUCUAGAAAACAUG”, the binding signal in the test with PUM1 PUF domain R8-RFW was 6.4 log2 enrichment (interaction score); with PUM1 PUF domain R8-QFK it was 4.17 log2 enrichment (interaction score).
